One may read the AC50 as the concentration giving half of the maximal activity seen.

The source made the active and inactive calls. Rule for the calls: active = hit-call score of the fitted dose curve at least 0.9, where 1 is the maximum; inactive = score below 0.9.

Common to all, as to conditions: mRNA level, 48 h; actives raise or lower the signal
Read-out in one experiment: MYC, MYC (gene 4609)
Nature of the experiment: LTEA_HepaRG_MYC: Life Technologies and Expression Analysis (LTEA) Assay for MYC using HepaRG (AID 2283518). In outline: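 Cells are thawed, plated and cultured 48 h, then treated for 48 h with test chemicals (eight half-log concentrations from 100 uM, 0.5% DMSO vehicle). RNA is isolated and MYC expression quantified by qRT-PCR against three housekeeping genes.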

Read-out in experiment [1]: matrix metalloproteinase-3 (MMP3), MMP3 (gene 4314)
Put plainly: LTEA_HepaRG_MMP3: Life Technologies and Expression Analysis (LTEA) Assay for matrix metalloproteinase-3 (MMP3) using HepaRG (AID 2283519). In outline: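 Differentiated human HepaRG cells, plated 48 h on collagen I, were exposed in duplicate for 48 h in serum-free induction medium to eight half-log concentrations up to 100 uM in 0.5% DMSO. MMP3 mRNA was quantified by TaqMan qRT-PCR, normalised to ACTB, GAPDH and POLR2A.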

Read-out in experiment [2]: Paternally Expressed 10 (PEG10), PEG10 (gene 23089)
Nature of the experiment: LTEA_HepaRG_PEG10: Life Technologies and Expression Analysis (LTEA) Assay for Paternally Expressed 10 (PEG10) using HepaRG (AID 2283520). In outline: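 HepaRG, 48 h post-plating → serum-free induction medium → 48 h chemical exposure (duplicate, 8-pt, max 100 uM, half-log, 0.5% DMSO) → lysis in RLT → TaqMan qRT-PCR for PEG10, ACTB/GAPDH/POLR2A normalisation.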

Read-out in experiment [3]: Nuclear factor NF-kappa-B p105 subunit (Homo sapiens) (UniProt P19838)
Put plainly: LTEA_HepaRG_NFKB1: Life Technologies and Expression Analysis (LTEA) Assay for Nuclear Factor Kappa B Subunit 1 (NFKB1) using HepaRG (AID 2283521). In outline:
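NFKB1 transcript was measured by TaqMan qRT-PCR on Fluidigm arrays, normalised to three housekeeping genes and fitted in both directions against 0.5% DMSO. HepaRG cells were dosed in duplicate for 48 h in serum-free induction medium, eight half-log steps from 100 uM.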

Read-out in experiment [4]: Protein phosphatase 2A (PPP2R4), PTPA (gene 5524)
Put plainly: LTEA_HepaRG_PPP2R4: Life Technologies and Expression Analysis (LTEA) Assay for Protein phosphatase 2A (PPP2R4) using HepaRG (AID 2283522). In outline:
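Readout is PPP2R4 transcript level by microfluidic qRT-PCR after 48 h chemical treatment of human HepaRG liver cells. Concentrations spanned 100 uM downward in half-log steps; gain or loss of signal was fitted relative to DMSO.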

Read-out in experiment [5]: Phosphatase and tensin (PTEN), PTEN (gene 5728)
Put plainly: LTEA_HepaRG_PTEN: Life Technologies and Expression Analysis (LTEA) Assay for Phosphatase and tensin (PTEN) using HepaRG (AID 2283523). In outline: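 Differentiated human HepaRG cells, plated 48 h then switched to serum-free induction medium, were exposed in duplicate for 48 h to eight half-log concentrations up to 100 uM in 0.5% DMSO. PTEN mRNA measured by TaqMan qRT-PCR, normalized to ACTB/GAPDH/POLR2A, bidirectional fit versus DMSO.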

Read-out in experiment [6]: solute carrier (SLC22A1), SLC22A1 (gene 6580)
Put plainly: LTEA_HepaRG_SLC22A1: Life Technologies and Expression Analysis (LTEA) Assay for solute carrier (SLC22A1) using HepaRG (AID 2283524). In outline: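 Human HepaRG cells were plated 48 h, switched to serum-free induction medium, then exposed in duplicate for 48 h to 8-point half-log series from 100 uM in 0.5% DMSO. SLC22A1 mRNA measured by qRT-PCR, normalized to ACTB/GAPDH/POLR2A, fitted bidirectionally versus DMSO.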

Read-out in experiment [7]: Pyruvate Dehydrogenase Kinase 4 (PDK4), PDK4 (gene 5166)
Put plainly: LTEA_HepaRG_PDK4: Life Technologies and Expression Analysis (LTEA) Assay for Pyruvate Dehydrogenase Kinase 4 (PDK4) using HepaRG (AID 2283525). In outline: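 Differentiated human HepaRG cells, pre-cultured 48 h, were exposed in duplicate for 48 h in serum-free induction medium to eight half-log concentrations up to 100 uM in 0.5% DMSO. PDK4 mRNA was quantified by qRT-PCR, normalized to ACTB, GAPDH and POLR2A, bidirectional fitting versus DMSO.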

Read-out in experiment [8]: NAD(P)H dehydrogenase [quinone] 1 (NQO1), NQO1 (gene 1728)
Put plainly: LTEA_HepaRG_NQO1: Life Technologies and Expression Analysis (LTEA) Assay for NAD(P)H dehydrogenase [quinone] 1 (NQO1) using HepaRG (AID 2283526). In outline:
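HepaRG, 48 h post-plating → serum-free induction medium → test chemical 48 h (duplicate, 100 uM top, half-log x8, 0.5% DMSO) → RNA isolation → qRT-PCR, ACTB/GAPDH/POLR2A normalization; bidirectional curve fit vs DMSO baseline.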

Read-out in experiment [9]: Nuclear factor erythroid 2-related factor 2 (Homo sapiens) (UniProt Q16236)
Nature of the experiment: LTEA_HepaRG_NFE2L2: Life Technologies and Expression Analysis (LTEA) Assay for Nuclear factor erythroid 2-related factor 2 (NFE2L2) Transcription Factor using HepaRG (AID 2283527). In outline:
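Differentiated human HepaRG cells in serum-free induction medium were exposed for 48 h to eight concentrations (top 100 uM, half-log dilutions, 0.5% DMSO), in duplicate. NFE2L2 mRNA was quantified by TaqMan qRT-PCR, normalized to ACTB, GAPDH and POLR2A, with bidirectional fitting versus DMSO.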

Read-out in experiment [10]: succinate dehydrogenase complex iron sulfur subunit B (SDHB), SDHB (gene 6390)
Nature of the experiment: LTEA_HepaRG_SDHB: Life Technologies and Expression Analysis (LTEA) Assay for succinate dehydrogenase complex iron sulfur subunit B (SDHB) using HepaRG (AID 2283528). In outline: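 SDHB transcript level read by TaqMan qRT-PCR, housekeeping-normalised (ACTB, GAPDH, POLR2A), after 48 h chemical treatment of plated HepaRG cells; eight concentrations top 100 uM, half-log steps, 0.5% DMSO, duplicates; fitted both directions against DMSO.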

Read-out in experiment [11]: Signal transducer and activator of transcription 3 (Homo sapiens) (UniProt P40763)
Put plainly: LTEA_HepaRG_STAT3: Life Technologies and Expression Analysis (LTEA) Assay for Signal transducer and activator of transcription (STAT3) using HepaRG (AID 2283529). In outline: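 Differentiated human HepaRG cells in serum-free induction medium were exposed in duplicate for 48 h to eight half-log concentrations up to 100 uM in 0.5% DMSO. STAT3 mRNA was quantified by TaqMan qRT-PCR, normalized to ACTB, GAPDH and POLR2A, and fitted bidirectionally against DMSO.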

Read-out in experiment [12]: solute carrier (SLCO1B1), SLCO1B1 (gene 10599)
Nature of the experiment: LTEA_HepaRG_SLCO1B1: Life Technologies and Expression Analysis (LTEA) Assay for solute carrier (SLCO1B1) using HepaRG (AID 2283530). In outline:
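Gain or loss of SLCO1B1 mRNA is fitted against the 0.5% DMSO vehicle in human HepaRG liver cells treated 48 h at up to 100 uM in half-log steps. Expression comes from qRT-PCR normalized to endogenous controls.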

Read-out in experiment [13]: sulfotransferase 2A1 (SULT2A1), SULT2A1 (gene 6822)
Put plainly: LTEA_HepaRG_SULT2A1: Life Technologies and Expression Analysis (LTEA) Assay for sulfotransferase 2A1 (SULT2A1) using HepaRG (AID 2283531). In outline:
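Cells were plated and cultured 48 h, switched to serum-free induction medium, then dosed in duplicate for 48 h (8 concentrations, max 100 uM). RNA was isolated and SULT2A1 expression measured by qRT-PCR; gain or loss of signal fitted relative to DMSO.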

Read-out in experiment [14]: Transforming Growth Factor (TGFA), TGFA (gene 7039)
Put plainly: LTEA_HepaRG_TGFA: Life Technologies and Expression Analysis (LTEA) Assay for Transforming Growth Factor (TGFA) using HepaRG (AID 2283532). In outline:
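Differentiated human HepaRG cells, plated 48 h then switched to serum-free induction medium, were exposed in duplicate for 48 h to 8-point half-log series from 100 uM in 0.5% DMSO. TGFA mRNA measured by qRT-PCR, normalized to ACTB/GAPDH/POLR2A, bidirectional fit versus DMSO.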

Read-out in experiment [15]: Transforming Growth Factor (TGFB1), TGFB1 (gene 7040)
Put plainly: LTEA_HepaRG_TGFB1: Life Technologies and Expression Analysis (LTEA) Assay for Transforming Growth Factor (TGFB1) Transporter using HepaRG (AID 2283533). In outline:
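Expression change of TGFB1 in human HepaRG cells is measured after a 48 h chemical exposure, up to 100 uM in 0.5% DMSO vehicle. Curves are fitted in both directions relative to the DMSO baseline.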

Read-out in experiment [16]: Tumor necrosis factor receptor 1 (TNFRSF1A), TNFRSF1A (gene 7132)
Put plainly: LTEA_HepaRG_TNFRSF1A: Life Technologies and Expression Analysis (LTEA) Assay for Tumor necrosis factor receptor 1 (TNFRSF1A) using HepaRG (AID 2283535). In outline:
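Expression of TNFRSF1A in human HepaRG liver cells was measured by qRT-PCR 48 h after chemical dosing (maximum 100 uM). Bidirectional curve fitting used 0.5% DMSO as baseline.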

Read-out in experiment [17]: Thyroid Hormone Responsive (THRSP), THRSP (gene 7069)
Nature of the experiment: LTEA_HepaRG_THRSP: Life Technologies and Expression Analysis (LTEA) Assay for Thyroid Hormone Responsive (THRSP) using HepaRG (AID 2283536). In outline: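 Differentiated human HepaRG cells were exposed in duplicate for 48 h in serum-free induction medium to eight concentrations (top 100 uM, half-log steps, 0.5% DMSO). Expression was quantified by TaqMan qRT-PCR, normalized to ACTB, GAPDH and POLR2A, with bidirectional fitting against DMSO.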

Read-out in experiment [18]: Cellular tumor antigen p53 (Homo sapiens) (UniProt P04637)
Nature of the experiment: LTEA_HepaRG_TP53: Life Technologies and Expression Analysis (LTEA) Assay for Tumor Protein P53 (TP53) using HepaRG (AID 2283537). In outline: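 TP53 transcript measured by qRT-PCR, normalized to three housekeeping genes, after 48 h treatment of human HepaRG cultures with chemicals from 100 uM downward in half-log steps (0.5% DMSO vehicle, serum-free induction medium). Up- or down-regulation fitted against DMSO.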

Signal transducer and activator of transcription 3 (Homo sapiens), sequence (P40763 whole entry, looked up): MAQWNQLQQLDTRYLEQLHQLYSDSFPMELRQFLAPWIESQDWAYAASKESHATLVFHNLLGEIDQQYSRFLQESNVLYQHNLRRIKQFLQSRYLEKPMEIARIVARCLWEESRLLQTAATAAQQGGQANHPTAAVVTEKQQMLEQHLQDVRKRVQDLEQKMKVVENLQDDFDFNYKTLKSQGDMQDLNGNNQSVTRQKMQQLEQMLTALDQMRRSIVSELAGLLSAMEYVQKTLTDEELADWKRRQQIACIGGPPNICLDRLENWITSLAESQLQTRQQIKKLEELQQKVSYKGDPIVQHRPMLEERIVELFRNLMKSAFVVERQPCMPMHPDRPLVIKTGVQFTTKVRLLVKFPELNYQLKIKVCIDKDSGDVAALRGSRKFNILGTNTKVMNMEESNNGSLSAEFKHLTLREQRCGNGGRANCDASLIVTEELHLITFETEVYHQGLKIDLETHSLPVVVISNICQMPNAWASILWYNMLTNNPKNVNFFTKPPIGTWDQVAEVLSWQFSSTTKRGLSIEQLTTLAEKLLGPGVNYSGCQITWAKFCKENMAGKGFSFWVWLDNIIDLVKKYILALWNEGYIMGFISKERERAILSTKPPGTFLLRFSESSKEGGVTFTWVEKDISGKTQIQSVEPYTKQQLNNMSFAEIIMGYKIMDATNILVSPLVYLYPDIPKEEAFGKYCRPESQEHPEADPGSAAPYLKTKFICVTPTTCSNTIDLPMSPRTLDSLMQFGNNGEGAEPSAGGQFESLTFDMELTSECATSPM
Nuclear factor erythroid 2-related factor 2 (Homo sapiens), sequence (Q16236 whole entry, looked up): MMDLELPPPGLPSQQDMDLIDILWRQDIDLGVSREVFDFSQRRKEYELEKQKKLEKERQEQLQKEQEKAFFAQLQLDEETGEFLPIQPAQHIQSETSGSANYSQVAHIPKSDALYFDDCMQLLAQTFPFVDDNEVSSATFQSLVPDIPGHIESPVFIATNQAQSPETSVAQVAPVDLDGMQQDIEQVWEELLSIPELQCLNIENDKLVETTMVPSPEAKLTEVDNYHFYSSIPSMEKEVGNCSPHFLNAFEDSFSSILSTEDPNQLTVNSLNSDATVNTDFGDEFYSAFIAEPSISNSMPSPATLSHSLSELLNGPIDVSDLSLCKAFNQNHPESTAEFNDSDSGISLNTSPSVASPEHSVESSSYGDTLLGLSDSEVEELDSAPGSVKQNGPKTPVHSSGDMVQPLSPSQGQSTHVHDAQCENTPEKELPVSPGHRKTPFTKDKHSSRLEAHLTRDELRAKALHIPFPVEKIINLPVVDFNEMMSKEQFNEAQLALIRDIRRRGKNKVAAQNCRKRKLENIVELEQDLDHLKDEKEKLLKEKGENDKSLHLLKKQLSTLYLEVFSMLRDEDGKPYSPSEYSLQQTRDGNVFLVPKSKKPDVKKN
Nuclear factor NF-kappa-B p105 subunit (Homo sapiens), sequence (P19838 whole entry, looked up): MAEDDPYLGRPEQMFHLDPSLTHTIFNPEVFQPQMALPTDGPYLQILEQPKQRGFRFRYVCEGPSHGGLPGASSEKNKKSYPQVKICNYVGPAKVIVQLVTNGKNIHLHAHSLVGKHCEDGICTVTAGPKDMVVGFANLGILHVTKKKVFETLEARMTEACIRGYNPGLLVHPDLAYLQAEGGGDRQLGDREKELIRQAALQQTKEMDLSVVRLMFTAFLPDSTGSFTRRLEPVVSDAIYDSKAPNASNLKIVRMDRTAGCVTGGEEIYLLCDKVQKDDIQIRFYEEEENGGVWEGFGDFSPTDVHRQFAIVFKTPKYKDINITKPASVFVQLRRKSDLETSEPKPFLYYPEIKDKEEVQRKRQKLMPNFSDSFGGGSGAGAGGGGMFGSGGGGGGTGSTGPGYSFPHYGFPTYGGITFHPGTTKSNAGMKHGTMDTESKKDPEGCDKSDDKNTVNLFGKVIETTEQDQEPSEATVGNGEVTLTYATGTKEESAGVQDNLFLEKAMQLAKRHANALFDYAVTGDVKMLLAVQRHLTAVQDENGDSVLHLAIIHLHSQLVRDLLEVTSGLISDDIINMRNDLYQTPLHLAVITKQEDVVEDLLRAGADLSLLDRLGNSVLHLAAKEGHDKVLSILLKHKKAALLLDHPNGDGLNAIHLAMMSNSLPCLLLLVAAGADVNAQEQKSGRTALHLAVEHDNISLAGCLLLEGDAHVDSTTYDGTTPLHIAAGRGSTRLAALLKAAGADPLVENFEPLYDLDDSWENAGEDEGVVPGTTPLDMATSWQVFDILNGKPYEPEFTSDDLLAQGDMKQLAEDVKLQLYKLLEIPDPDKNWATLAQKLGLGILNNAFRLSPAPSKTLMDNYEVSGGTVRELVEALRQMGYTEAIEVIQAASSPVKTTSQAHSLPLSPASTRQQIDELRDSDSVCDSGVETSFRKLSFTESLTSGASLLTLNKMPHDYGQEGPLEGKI
Cellular tumor antigen p53 (Homo sapiens), sequence (P04637 whole entry, looked up): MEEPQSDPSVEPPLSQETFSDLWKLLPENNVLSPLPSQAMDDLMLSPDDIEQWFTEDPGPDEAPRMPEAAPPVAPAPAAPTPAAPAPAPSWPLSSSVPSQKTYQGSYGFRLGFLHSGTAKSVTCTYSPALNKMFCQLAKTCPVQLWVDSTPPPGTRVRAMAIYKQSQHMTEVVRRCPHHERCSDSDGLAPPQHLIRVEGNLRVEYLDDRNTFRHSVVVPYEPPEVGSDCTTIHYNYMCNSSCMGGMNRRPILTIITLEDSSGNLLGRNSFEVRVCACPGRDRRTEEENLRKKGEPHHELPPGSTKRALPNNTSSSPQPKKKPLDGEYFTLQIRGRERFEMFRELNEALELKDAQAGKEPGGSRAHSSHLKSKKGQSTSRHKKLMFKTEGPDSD

With `N[C@@H](Cc1c[nH]c2ccccc12)C(=O)O`, the outcome in the experiment with MYC, MYC (gene 4609) is “inactive”; in experiment [1], “inactive”; in experiment [2], “inactive”; in [3], “inactive”; in experiment [4], “inactive”; in experiment [5], “inactive”. Besides, the call in experiment [6], in experiment [7], in [8], in experiment [9], in experiment [10] and in experiment [11] was inactive. Further, the compound was classed as inactive in [12], in [13], in experiment [14], in [15], in experiment [16] and in [17].

As to `CCC(C)N(C)C(=O)c1cc2ccccc2c(-c2ccccc2Cl)n1` (centres undefined), the AC50 was 31.8 µM (active) in the experiment with MYC, MYC (gene 4609); 13.1 µM (active) in [2]; 6.3 µM (active) in [6]; 40.9 µM (active) in experiment [7]; 16.8 µM (active) in experiment [9]; 11.1 µM (active) in experiment [10]. Further, in [13], the AC50 was 8.44 µM (active). The outcome in experiment [1], in [3], in experiment [4], in experiment [5], in experiment [8] and in [11] was inactive. For the same compound, the call in [12], in [14], in [15], in experiment [16], in experiment [17] and in experiment [18] was inactive.

Take `NC=O`: the outcome with MYC, MYC (gene 4609) is “inactive”; in [1], “inactive”; in [2], “inactive”; in [3], “inactive”; in experiment [4], “inactive”; in [5], “inactive”. Further, the result in experiment [6], in experiment [7], in [8], in experiment [9], in [10] and in experiment [11] was inactive. Further, the outcome in experiment [12], in experiment [13], in [14], in experiment [15], in experiment [16] and in [17] was inactive.

As to `CO[C@@H]1COCC[C@@H]1N[C@@H]1CC[C@@](C(=O)N2CCc3ncc(C(F)(F)F)cc3C2)(C(C)C)C1`, the outcome was “inactive” in the experiment with MYC, MYC (gene 4609); “inactive” in [1]; “inactive” in [2]; “inactive” in [3]; “inactive” in [4]; “inactive” in experiment [5]. The compound was called inactive in experiment [6], in experiment [7], in experiment [8], in experiment [9], in experiment [10] and in experiment [11]. Also, the compound was called inactive in [12], in experiment [13], in experiment [14], in experiment [15], in [16] and in experiment [17]. The compound was called inactive in experiment [18].
